Screens: PubChem BioAssay, Broad Institute
Not all results are given here.
aSyn UTR act = Activators via SNCA 5'UTR binding, MLPCN | alpha-synuclein 5'UTR reporter, activators screen | activity score, % (tested at 7.5 µM), hits read low | AID 1814, 2009 | hit rate 7.1% among 300,000; in the data active = activity score below about -60%
Large screens that a line does not name were inactive.

CCc1ccc(NC(=O)C2(C)Cc3ccccc3C(=O)O2)cc1 (configuration not stated)	aSyn UTR act -142.0
CCC(=O)Nc1ccc(C(=O)N/N=C/c2ccccc2[N+](=O)[O-])cc1	aSyn UTR act -81
FC(F)(F)c1cccc(N2Cc3ccccc3C2)c1	aSyn UTR act -72
COC(=O)c1cccc(Nc2ncnc3ccc(C)cc23)c1	aSyn UTR act -88.1
O=C(N/N=C1/CC2C=CCC12)c1ccco1 (configuration not stated)	aSyn UTR act -66.4
CC(=O)NCCN=C(C)c1sc2ccccc2c1O	aSyn UTR act -71
O=C(Nc1ccccc1)c1cc2n(n1)C(C(F)(F)F)CC(C1CC1)N2 (configuration not stated)	aSyn UTR act -167.8
COc1ccc(C(=O)Nc2cc(C)c(NC(=O)c3ccccn3)cn2)cc1	aSyn UTR act -78
O=[N+]([O-])c1ccc(N/N=C/c2cccc(O)c2O)cc1	aSyn UTR act -170
Cc1ccc2c(c1)N=C(c1ccc(Cl)cc1)CO2	aSyn UTR act -152
COc1ccccc1-c1cc(C(=O)Nc2ccc(F)cc2F)no1	aSyn UTR act -155
Cc1cccc(NC(=O)c2cc3ccccc3c(=O)o2)n1	aSyn UTR act -191
COc1nc(NCc2ccco2)nc(NC2CCCCC2)n1	aSyn UTR act -94
CC(C)C(NC(=O)OCc1ccccc1)C(=O)OCC(=O)N1CCCCC1 (configuration not stated)	aSyn UTR act -132
CC(C)NC(=O)c1cc(-c2ccc3c(c2)OCO3)on1	aSyn UTR act -110
CC1CCC2(CC1)NC(=O)N(CC(=O)Nc1ccc3c(c1)OCCO3)C2=O (configuration not stated)	aSyn UTR act -100
Cc1csc(C(C#N)C(=O)c2cc3ccccc3o2)n1 (configuration not stated)	aSyn UTR act -145
Cc1sc(NC(=O)c2ccccc2)c(C#N)c1-c1ccccc1	aSyn UTR act -141
Nc1nn(-c2ccccc2)nc1C(=O)OCc1ccccc1	aSyn UTR act -63
COc1ccc(-c2csc(Nc3cccnc3)n2)cc1	aSyn UTR act -180.5
CCc1nnc(NC(=O)c2cc(C)oc2C)s1	aSyn UTR act -88.2
O=c1c(O)c(-c2ccc(O)c(O)c2)oc2cc(O)cc(O)c12	aSyn UTR act -108.6
COc1ccc(-c2csc(NNC3=NCCCCC3)n2)cc1	aSyn UTR act -62.5
COC(=O)c1cc(Cl)c(NC(=O)c2cc3ccccc3o2)cc1OC	aSyn UTR act -154
COc1cc(C(=O)NC(=S)N(CCc2ccccc2)CCc2ccccc2)cc(OC)c1OC	none
COc1ccc(NC(=S)NC(=O)c2ccccc2)cn1	aSyn UTR act -138
COc1ccc(-c2nnc(NC(=O)c3ccc(S(=O)(=O)N4CCc5ccccc5C4)cc3)o2)cc1	none
COC(=O)c1cccc(NC(=O)NC(=O)c2ccccc2Cl)c1	none
COc1ccc(N/N=C(C)/C(=N/O)C(=O)Nc2ccccc2)cc1	aSyn UTR act -87
O=C(NNC(=O)c1ccc(-c2ccccc2)cc1)c1ccccc1	aSyn UTR act -63.9
CCCCN(CC)CCNC(=O)c1cc2c(-c3ccc(Cl)cc3)nn(C)c2s1	none
c1ccc(CCNc2ncnc3sccc23)nc1	aSyn UTR act -86
Cn1c(/C=C/c2ccc([N+](=O)[O-])o2)nc2ccccc2c1=O	none
CC(=O)Nc1ccc2nc(SCC(=O)Nc3ccc(N4CCOCC4)c(Cl)c3)sc2c1	aSyn UTR act -142
O=C(NC1CCCCCC1)c1ccc2c(=O)n3c(nc2c1)CCCCC3	aSyn UTR act -72
O=C(CSc1nnc(-c2ccc(Cl)cc2)o1)N1CCOCC1	aSyn UTR act -154
O=C(Nc1nccs1)c1c(O)c2c([nH]c1=O)CCCC2	aSyn UTR act -208.7
Cc1c(C(=O)NCc2ccccn2)oc2ccc(Br)cc12	aSyn UTR act -131
CC(C)(C)OC(=O)N/N=C/c1cccc([N+](=O)[O-])c1	aSyn UTR act -129
CCCCCCCCCCOC(=O)Cn1c(COc2ccccc2OC)[n+](C)c2ccccc21	none
Cc1cnn(-c2cc(N/N=C/c3ccc(F)cc3)ncn2)c1	aSyn UTR act -86
CC(=Nc1cccc(C)c1)c1sc2ccccc2c1O	aSyn UTR act -215
O=C(Nc1ccc2ccccc2n1)c1ccccc1Br	aSyn UTR act -146.2
CCN(CC)CCN(C(=O)/C=C/c1cccs1)c1nc2ccc(C)cc2s1	aSyn UTR act -79
CC(=O)c1ccc(N=Nc2ccc(C)cc2)cc1	none
CCn1ncc(/C=N\NC(=O)c2csc3ccccc23)c1C	aSyn UTR act -66
Clc1ccccc1Nc1nc(-c2cccnc2)cs1	aSyn UTR act -185
CCN(CC)CCn1c(NC(=O)c2ccc(C)cc2)nc2ccccc21	aSyn UTR act -65
Cc1c(C(=O)NCc2ccco2)sc2nc(-c3ccccc3)cn12	aSyn UTR act -83
Cc1ccc2[nH]c(-c3ccccc3)cc(=O)c2c1	none
O=C(CCc1ccccc1)n1nc(-c2ccccc2)nc1NCc1ccco1	aSyn UTR act -67.1
NC(=O)Nc1ccc2c(c1)OCCO2	aSyn UTR act -113
CC(C)N1C(=O)CN(C2CCCCCC2)C(=O)C1c1ccccc1F (configuration not stated)	aSyn UTR act -140.3
O=C(c1ccccc1)c1c(O)nc(-c2ccccc2)n(-c2ccccc2)c1=O	aSyn UTR act -67.5
COc1ccc2cc(/C=N/NC(=O)c3ccc(CN(c4cccc(Cl)c4Cl)S(C)(=O)=O)cc3)c(Cl)nc2c1	none
Cc1cccc(NC(=O)CSc2nccn2Cc2ccco2)c1	aSyn UTR act -89
CCCCn1nnc(NC(=O)c2cc3ccccc3o2)n1	aSyn UTR act -137
N#CCCN/N=C(/Cc1nc2ccccc2[nH]1)c1ccc(Cl)cc1	aSyn UTR act -67
COc1ccc(C(=O)Nc2nccs2)cc1OC	aSyn UTR act -71
C=CCn1cccc(C(=O)Nc2ccc(C)c(C)c2)c1=O	aSyn UTR act -124
Cc1cccc2cc(/C=N/Nc3ccc(C(=O)O)cc3)c(Cl)nc12	aSyn UTR act -197
CCC(C)NC(=O)c1cc(-c2ccccc2O)on1 (configuration not stated)	aSyn UTR act -83
O=C(/C=C/c1ccc(F)cc1)NC(=S)Nc1ccccc1O	aSyn UTR act -209.9
O=C(Nc1ncccc1O)c1ccc2c(c1)OCCO2	aSyn UTR act -222
CC(=O)Nc1ccc(OCc2ccc3c(c2)OCO3)cc1	aSyn UTR act -150.6
C=CC[C@]12CC=CC(=O)[C@@]1(O)O[C@H](c1ccc(OC)c(OC)c1)[C@H]2C	aSyn UTR act -94
COc1ccc(/C=N/Nc2nc(Nc3ccccc3)nc(N3CCCCC3)n2)cc1OC	aSyn UTR act -111
CCOC(=O)c1c(NC(=O)CSc2nc3ccccc3o2)sc(C(C)=O)c1C	aSyn UTR act -62.8
COC(=O)c1cccc(NC(=O)c2cc3sccc3n2C)c1	aSyn UTR act -76.0
CCc1ccc2nc(NC(=O)c3ccc4c(=O)[nH]c(CN5CCOCC5)nc4c3)sc2c1	aSyn UTR act -107
COC(=O)c1cnc(SCc2ccc(Cl)cc2)n1C	aSyn UTR act -70
Brc1cccc(Nc2nc(-c3cccnc3)cs2)c1	aSyn UTR act -150
O=C1NC(=S)N/C1=C/c1ccc2ccccc2c1	aSyn UTR act -83.6
CCSc1ncc(/C=N/Nc2ccc([N+](=O)[O-])cc2)n1C	aSyn UTR act -194
N#Cc1cc2ccc(N3CCOCC3)cc2cc1C#N	aSyn UTR act -72.6
CCOC(=O)c1ccc(NC(=O)C(CC)CC)cc1	aSyn UTR act -98
Cc1ccccc1OCCN1C(=O)c2ccccc2C1=O	aSyn UTR act -93
COc1ccc(C)cc1-n1nnnc1SCc1nc2ccccc2s1	aSyn UTR act -148
